From the supplement of paper PMC10849652
The full data set covers some 8,800 targets. This sample favours those with a hit. About 0.5% of all pairs of compound and target were hits. Unmarked numbers belong to inactive results.

Columns and labels:
Assay in all cases: log2 fold change, soluble protein after heating vs DMSO (PISA); higher = thermal stabilisation; K562 lysate, 10 uM; active = over 0.2 and 3.5 SD of the protein, either way, in both replicates (recomputed)
nilotinib = compound: Cc1cn(-c2cc(NC(=O)c3ccc(C)c(Nc4nccc(-c5cccnc5)n4)c3)cc(C(F)(F)F)c2)cn1 [nilotinib]
Procedure, shortened: (§1)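 Thermal stability, expressed as log-two fold change relative to solvent controls, is given from duplicates. Crude K562 extract in PBS pH 7.4 with 1 mM MgCl2, at 1 mg/mL protein, was treated with 10 μM compound for 30 min and heated in aliquots for 3 min across 48°C-58°C. After pooling, adjustment to 0.5% NP-40 at 4°C and centrifugation at 21,000xg for 90 min, supernatant protein was measured by TMTpro 16plex LC-MS/MS with channel sums equalised.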

[1] = compound: Cc1nc(Nc2n[nH]c3c2CN(C(=O)N[C@H](CN(C)C)c2ccccc2)C3(C)C)c2sccc2n1
Procedure, shortened: as §1

dasatinib = compound: Cc1nc(Nc2ncc(C(=O)Nc3c(C)cccc3Cl)s2)cc(N2CCN(CCO)CC2)n1 [dasatinib]
Procedure, shortened: as §1

[2] = compound: Cc1ncc(-c2ccnc(Nc3ccc(S(C)(=O)=O)cc3)n2)n1C(C)C
Procedure, shortened: as §1

[3] = compound: Cn1cc(-c2ccc3c(c2)CCN3C(=O)Cc2cccc(C(F)(F)F)c2)c2c(N)ncnc21
Procedure, shortened: as §1

quisinostat = compound: Cn1cc(CNCC2CCN(c3ncc(C(=O)NO)cn3)CC2)c2ccccc21 [quisinostat]
Procedure, shortened: as §1

tipifarnib = compound: Cn1cncc1[C@@](N)(c1ccc(Cl)cc1)c1ccc2c(c1)c(-c1cccc(Cl)c1)cc(=O)n2C [tipifarnib]
Procedure, shortened: as §1

[4] = compound: NC(=O)Nc1cc(-c2cccc(F)c2)sc1C(=O)N[C@H]1CCCNC1
Procedure, shortened: as §1

[5] = compound: NC(=O)c1cnc(N[C@@H]2CCCC[C@@H]2N)nc1Nc1cccc(-n2nccn2)c1
Procedure, shortened: as §1

[6] = compound: NC1(c2ccc(-c3nc4ccn5c(=O)[nH]nc5c4cc3-c3ccccc3)cc2)CCC1
Procedure, shortened: as §1

UniProt P33981, sequence (P33981 whole entry, looked up): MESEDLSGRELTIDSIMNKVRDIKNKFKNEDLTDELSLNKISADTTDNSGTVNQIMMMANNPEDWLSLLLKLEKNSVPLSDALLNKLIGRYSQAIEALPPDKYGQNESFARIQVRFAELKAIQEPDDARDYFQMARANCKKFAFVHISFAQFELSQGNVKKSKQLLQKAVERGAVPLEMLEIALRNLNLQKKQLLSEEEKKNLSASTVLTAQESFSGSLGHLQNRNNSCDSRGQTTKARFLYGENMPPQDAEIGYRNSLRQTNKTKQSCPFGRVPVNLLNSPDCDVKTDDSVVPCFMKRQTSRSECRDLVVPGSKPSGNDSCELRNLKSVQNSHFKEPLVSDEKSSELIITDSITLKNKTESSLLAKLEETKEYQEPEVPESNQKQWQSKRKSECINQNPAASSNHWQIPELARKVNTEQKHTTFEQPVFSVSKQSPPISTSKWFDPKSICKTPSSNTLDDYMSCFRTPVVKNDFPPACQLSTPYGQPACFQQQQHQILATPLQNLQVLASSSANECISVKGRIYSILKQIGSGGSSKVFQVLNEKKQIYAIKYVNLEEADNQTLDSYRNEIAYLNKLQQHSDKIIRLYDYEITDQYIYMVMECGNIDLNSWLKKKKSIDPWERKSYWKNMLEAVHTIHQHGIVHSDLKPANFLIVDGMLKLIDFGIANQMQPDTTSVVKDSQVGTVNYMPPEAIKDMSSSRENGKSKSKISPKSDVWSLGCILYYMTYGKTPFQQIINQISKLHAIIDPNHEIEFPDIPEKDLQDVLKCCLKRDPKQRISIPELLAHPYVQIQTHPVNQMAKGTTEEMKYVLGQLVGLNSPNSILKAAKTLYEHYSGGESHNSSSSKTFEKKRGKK
UniProt Q9UKI8, sequence (Q9UKI8 whole entry, looked up): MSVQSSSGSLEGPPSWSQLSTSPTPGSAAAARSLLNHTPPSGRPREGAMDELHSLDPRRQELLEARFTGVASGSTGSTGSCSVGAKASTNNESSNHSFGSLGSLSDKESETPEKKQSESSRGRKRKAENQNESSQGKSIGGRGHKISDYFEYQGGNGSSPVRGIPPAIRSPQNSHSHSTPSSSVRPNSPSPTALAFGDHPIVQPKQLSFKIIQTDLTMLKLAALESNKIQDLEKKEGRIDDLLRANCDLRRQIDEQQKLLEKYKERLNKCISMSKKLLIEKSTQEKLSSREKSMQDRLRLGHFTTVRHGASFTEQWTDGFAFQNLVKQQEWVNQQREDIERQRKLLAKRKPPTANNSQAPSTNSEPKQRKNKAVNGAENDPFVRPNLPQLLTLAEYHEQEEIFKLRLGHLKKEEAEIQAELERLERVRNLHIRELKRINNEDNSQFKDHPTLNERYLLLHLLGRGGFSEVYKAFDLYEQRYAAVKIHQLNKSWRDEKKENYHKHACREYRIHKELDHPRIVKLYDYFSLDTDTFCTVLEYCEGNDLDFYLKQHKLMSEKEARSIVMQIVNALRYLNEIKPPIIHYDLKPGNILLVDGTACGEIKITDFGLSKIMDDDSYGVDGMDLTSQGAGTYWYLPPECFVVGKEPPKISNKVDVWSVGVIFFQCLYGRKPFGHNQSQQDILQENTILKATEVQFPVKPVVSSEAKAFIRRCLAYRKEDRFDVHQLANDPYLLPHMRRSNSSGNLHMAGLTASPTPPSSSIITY
UniProt Q9NYB0, sequence (Q9NYB0 whole entry, looked up): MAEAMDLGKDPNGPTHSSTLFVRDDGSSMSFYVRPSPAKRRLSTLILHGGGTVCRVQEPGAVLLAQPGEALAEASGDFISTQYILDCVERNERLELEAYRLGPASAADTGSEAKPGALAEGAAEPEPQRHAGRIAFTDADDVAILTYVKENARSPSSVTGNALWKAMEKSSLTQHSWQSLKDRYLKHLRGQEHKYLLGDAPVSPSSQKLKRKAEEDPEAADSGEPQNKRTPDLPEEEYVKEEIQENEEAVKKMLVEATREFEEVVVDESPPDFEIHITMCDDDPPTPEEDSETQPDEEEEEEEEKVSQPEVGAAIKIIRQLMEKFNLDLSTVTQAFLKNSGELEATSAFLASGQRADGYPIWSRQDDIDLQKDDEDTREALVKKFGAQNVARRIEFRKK
UniProt Q96F44, sequence (Q96F44 whole entry, looked up): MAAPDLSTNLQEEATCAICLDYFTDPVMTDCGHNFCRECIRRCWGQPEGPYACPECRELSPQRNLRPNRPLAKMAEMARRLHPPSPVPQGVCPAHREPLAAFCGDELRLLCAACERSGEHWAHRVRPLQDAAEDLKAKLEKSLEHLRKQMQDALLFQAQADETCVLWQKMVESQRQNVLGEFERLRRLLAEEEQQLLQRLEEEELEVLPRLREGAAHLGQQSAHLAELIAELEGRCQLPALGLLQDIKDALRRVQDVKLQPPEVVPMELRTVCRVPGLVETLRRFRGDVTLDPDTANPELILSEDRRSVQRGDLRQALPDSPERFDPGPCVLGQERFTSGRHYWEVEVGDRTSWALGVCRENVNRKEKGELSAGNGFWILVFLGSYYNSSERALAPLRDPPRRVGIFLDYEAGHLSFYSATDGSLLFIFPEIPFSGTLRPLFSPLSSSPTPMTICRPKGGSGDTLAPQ
UniProt Q9NUY8, sequence (Q9NUY8 whole entry, looked up): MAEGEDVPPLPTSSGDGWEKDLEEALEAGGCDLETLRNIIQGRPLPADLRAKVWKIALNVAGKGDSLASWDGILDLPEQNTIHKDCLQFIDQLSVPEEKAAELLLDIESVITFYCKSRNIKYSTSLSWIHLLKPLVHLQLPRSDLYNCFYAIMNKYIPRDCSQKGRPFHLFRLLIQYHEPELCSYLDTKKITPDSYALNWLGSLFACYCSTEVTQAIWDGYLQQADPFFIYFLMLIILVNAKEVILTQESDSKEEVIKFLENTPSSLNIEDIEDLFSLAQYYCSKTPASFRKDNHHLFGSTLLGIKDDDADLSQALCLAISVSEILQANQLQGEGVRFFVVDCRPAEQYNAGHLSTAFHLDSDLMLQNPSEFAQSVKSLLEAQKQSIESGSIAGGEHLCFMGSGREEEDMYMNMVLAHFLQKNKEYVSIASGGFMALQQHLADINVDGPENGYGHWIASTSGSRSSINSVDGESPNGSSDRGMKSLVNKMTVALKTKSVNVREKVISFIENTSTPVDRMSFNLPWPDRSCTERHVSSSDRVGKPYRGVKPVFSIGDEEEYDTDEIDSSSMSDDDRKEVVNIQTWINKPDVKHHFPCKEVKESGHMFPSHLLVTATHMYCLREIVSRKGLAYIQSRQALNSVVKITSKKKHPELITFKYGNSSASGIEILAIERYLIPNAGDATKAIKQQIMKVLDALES
UniProt Q8WUH2, sequence (Q8WUH2 whole entry, looked up): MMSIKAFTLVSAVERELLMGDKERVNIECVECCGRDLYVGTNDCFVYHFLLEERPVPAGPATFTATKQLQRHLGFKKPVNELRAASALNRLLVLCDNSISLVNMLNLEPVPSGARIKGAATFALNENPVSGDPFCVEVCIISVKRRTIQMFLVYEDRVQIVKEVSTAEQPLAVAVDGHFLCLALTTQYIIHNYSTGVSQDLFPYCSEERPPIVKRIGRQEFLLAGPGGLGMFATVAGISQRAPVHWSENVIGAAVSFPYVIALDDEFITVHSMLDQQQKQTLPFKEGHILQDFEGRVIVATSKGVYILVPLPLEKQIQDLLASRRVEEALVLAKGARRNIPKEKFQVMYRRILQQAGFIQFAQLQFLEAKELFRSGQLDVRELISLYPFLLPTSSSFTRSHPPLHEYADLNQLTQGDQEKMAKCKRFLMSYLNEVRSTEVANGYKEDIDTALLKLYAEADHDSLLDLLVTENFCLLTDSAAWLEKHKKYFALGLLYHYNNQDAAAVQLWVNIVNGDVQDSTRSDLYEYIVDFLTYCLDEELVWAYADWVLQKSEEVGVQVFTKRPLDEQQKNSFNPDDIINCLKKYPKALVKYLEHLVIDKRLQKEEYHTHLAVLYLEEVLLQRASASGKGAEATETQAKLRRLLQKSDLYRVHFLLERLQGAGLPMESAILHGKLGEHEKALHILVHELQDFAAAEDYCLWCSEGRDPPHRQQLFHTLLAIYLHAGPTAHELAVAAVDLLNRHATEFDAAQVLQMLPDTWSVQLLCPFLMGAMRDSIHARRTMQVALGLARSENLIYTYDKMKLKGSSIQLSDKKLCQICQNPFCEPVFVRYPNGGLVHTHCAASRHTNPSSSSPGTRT
UniProt Q13595, sequence (Q13595 whole entry, looked up): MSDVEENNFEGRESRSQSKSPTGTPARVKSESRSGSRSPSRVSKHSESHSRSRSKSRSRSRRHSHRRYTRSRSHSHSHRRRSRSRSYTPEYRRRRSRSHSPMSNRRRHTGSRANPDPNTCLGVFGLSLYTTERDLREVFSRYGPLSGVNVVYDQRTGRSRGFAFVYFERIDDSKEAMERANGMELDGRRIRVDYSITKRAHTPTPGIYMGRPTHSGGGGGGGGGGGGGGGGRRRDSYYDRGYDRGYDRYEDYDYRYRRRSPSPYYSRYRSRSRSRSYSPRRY
UniProt Q9NUQ7, sequence (Q9NUQ7 whole entry, looked up): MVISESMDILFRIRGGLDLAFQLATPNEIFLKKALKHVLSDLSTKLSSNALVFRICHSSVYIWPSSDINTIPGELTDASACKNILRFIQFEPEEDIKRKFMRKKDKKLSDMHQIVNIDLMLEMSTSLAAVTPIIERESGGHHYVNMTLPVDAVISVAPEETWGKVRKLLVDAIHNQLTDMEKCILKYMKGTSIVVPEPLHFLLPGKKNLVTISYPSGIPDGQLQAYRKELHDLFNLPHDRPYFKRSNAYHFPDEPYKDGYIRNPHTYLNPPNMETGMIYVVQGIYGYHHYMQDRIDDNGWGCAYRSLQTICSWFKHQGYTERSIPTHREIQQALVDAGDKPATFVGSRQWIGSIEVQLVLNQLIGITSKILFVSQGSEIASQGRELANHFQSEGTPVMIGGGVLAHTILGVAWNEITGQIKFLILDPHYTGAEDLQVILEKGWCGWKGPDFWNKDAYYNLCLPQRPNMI
UniProt Q5BJF2, sequence (Q5BJF2 whole entry, looked up): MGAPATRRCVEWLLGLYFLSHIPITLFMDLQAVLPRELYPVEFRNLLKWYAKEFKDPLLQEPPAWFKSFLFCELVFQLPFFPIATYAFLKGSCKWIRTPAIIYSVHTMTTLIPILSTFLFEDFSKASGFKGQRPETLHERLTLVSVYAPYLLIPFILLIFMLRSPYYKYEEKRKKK

Target | log2 fold change (nilotinib) | log2 fold change [1] | log2 fold change (dasatinib) | log2 fold change [2] | log2 fold change [3] | log2 fold change (quisinostat) | log2 fold change (tipifarnib) | log2 fold change [4] | log2 fold change [5] | log2 fold change [6]
TMOD1 (UniProt P28289) | -0.029 | -0.032 | 0.011 | -0.02 | 0.014 | -0.007 | -0.013 | 0.031 | 0.008 | -0.015
TNIK isoform 4 (UniProt Q9UKE5) | -0.019 | 0.087 | 0.203 | 0.11 | -0.011 | -0.198 | -0.022 | 0.483 (active) | 0.08 | -0.021
TTK (UniProt P33981) | 0.007 | 0.236 | -0.014 | 0.185 | 0.013 | -0.062 | -0.147 | 0.034 | -0.001 | -0.057
TTLL12 (UniProt Q14166) | 0.015 | -0.012 | -0.028 | -0.027 | -0.006 | -0.015 | 0.008 | 0.067 | 0.001 | -0.013
UBR4 (UniProt Q5T4S7) | 0.007 | 0.002 | -0.027 | 0.001 | 0.018 | -0.014 | -0.001 | 0.023 | -0.005 | -0.001
TYW3 (UniProt Q6IPR3) | -0.033 | 0.017 | -0.006 | 0.035 | 0.027 | -0.126 | -0.018 | -0.014 | 0.046 | 0.017
TPM1 isoform 4 (UniProt P09493) | 0.02 | 0 | 0.004 | -0.031 | 0.004 | 0.023 | -0.008 | -0.016 | -0.018 | -0.019
TLK1 isoform 2 (UniProt Q9UKI8) | -0.044 | 0.414 (active) | -0.005 | 0.188 | -0.036 | -0.23 | 0.023 | 0.133 | 0.035 | -0.021
TRIM11 (UniProt Q96F44) | -0.019 | 0.053 | -0.021 | 0.055 | 0.023 | -0.104 | -0.015 | -0.019 | -0.004 | -0.023
TGFBRAP1 (UniProt Q8WUH2) | 0.005 | -0.043 | -0.048 | -0.015 | 0.06 | -0.076 | 0.004 | 0.029 | 0.009 | 0.04
UBE3C (UniProt Q15386) | -0.006 | 0.025 | -0.047 | -0.017 | 0.049 | 0.013 | 0.01 | 0.061 | 0.027 | -0.053
TRIM25 (UniProt Q14258) | 0.014 | 0.027 | -0.003 | -0.001 | -0.002 | 0.002 | -0.001 | -0.001 | -0.019 | 0.023
TNFAIP3 (UniProt P21580) | 0.038 | -0.01 | -0.002 | -0.04 | 0.033 | 0.008 | -0.068 | 0.025 | 0.01 | 0.003
TERF2IP (UniProt Q9NYB0) | 0.012 | 0.013 | 0.018 | 0.009 | 0.005 | 0.024 | -0.012 | 0.011 | -0.017 | -0.003
TELO2 (UniProt Q9Y4R8) | -0.012 | -0.014 | -0.082 | -0.021 | 0.035 | -0.057 | -0.013 | 0.058 | 0.003 | -0.03
TIMELESS (UniProt Q9UNS1) | 0.018 | -0.039 | -0.082 | 0.024 | 0.005 | -0.137 | -0.052 | 0.045 | 0.029 | -0.035
TBC1D23 (UniProt Q9NUY8) | 0.013 | -0.018 | -0.001 | -0.005 | -0.021 | -0.028 | 0.018 | 0.01 | -0.032 | -0.004
TECR (UniProt Q9NZ01) | -0.06 | 0.018 | -0.062 | -0.011 | -0.043 | -0.024 | -0.09 | 0.041 | -0.009 | -0.047
TXNRD2 (UniProt Q9NNW7) | 0.063 | 0.008 | 0.039 | 0.071 | 0.015 | -0.017 | -0.005 | -0.023 | -0.006 | -0.05
UFSP2 (UniProt Q9NUQ7) | -0.004 | -0.015 | 0.007 | -0.038 | -0.002 | 0.004 | -0.001 | 0.016 | 0.002 | -0.035
TMEM164 (UniProt Q5U3C3) | 0.06 | -0.009 | -0.087 | 0.162 | -0.041 | -0.404 | -0.055 | 0.1 | 0.083 | -0.036
TMEM87A (UniProt Q8NBN3) | -0.009 | 0.055 | -0.007 | 0.027 | 0.03 | -0.021 | 0.024 | 0.003 | 0.03 | 0.017
TMEM97 (UniProt Q5BJF2) | 0.098 | 0.053 | 0.018 | 0.124 | -0.005 | 0.046 | 0.057 | 0.011 | -0.034 | 0.023
TBK1 (UniProt Q9UHD2) | -0.003 | 0.618 (active) | 0.029 | 0.125 | 0.251 | -0.097 | -0.026 | 0.209 | 0.032 | -0.074
TRA2A (UniProt Q13595) | 0.098 | -0.041 | -0.08 | -0.124 | 0.077 | -0.213 | -0.114 | -0.206 | 0 | -0.062
TUT4 (UniProt Q5TAX3) | -0.06 | 0.02 | -0.097 | 0.001 | -0.001 | -0.054 | -0.045 | 0.055 | 0.048 | -0.002
TRIM33 (UniProt H0Y612) | -0.021 | 0.153 | 0.043 | 0.138 | -0.033 | -0.238 | -0.052 | 0.069 | -0.036 | -0.106
TMEM87B (UniProt Q96K49) | 0.008 | 0.086 | -0.006 | -0.02 | 0.023 | -0.012 | -0.011 | -0.016 | -0.019 | -0.048
TSPAN3 (UniProt O60637) | 0.004 | -0.003 | 0.118 | -0.199 | 0.033 |  | -0.032 |  | -0.098 | 0.015
TNKS (UniProt O95271) | -0.053 | -0.016 | 0.081 | 0.04 | -0.051 | -0.021 | 0.103 | 0.032 | 0.088 | 0.028
